# Most compounds without a hit are left out; they make up all but 8.8% or so of the library.
# HT1080-NT tox – kills 2HG-producing HT-1080-NT fibrosarcoma cells. HT-1080-NT fibrosarcoma viability, CellTiter-Glo ATP luminescence, 48 h. Potency, µM (top dose mostly 46.1 µM), for the others: top-dose activity, negative = less viability, actives largely listed as cytotoxic. hit rate 1.6% among 360,000. AID 686970;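 note: NT is the 2HG producing partner of a matched IDH1 knockdown line; potency is the fitted concentration of half-maximal effect; 0% = DMSO-treated cells and -100% = media-only wells without cells; nearly all actives have a fitted effect of over 55% in size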
#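 Compounds were tested in concentration-response format on HT-1080-NT cells for 48 hours at 37 degrees C. Cell viability came from CellTiter-Glo luminescence; curves were classified by r2, response magnitude and activity.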
# KB-V1 MDR tox – KB-V1 MDR subline cytotoxicity. KB-V1 MDR cells viability, CellTiter-Glo, 72 h. Potency, µM (top dose mostly 46.1 µM), usual class: cytotoxic. hit rate 3.4% among 400,000. AID 1347076; note: potency is the fitted concentration of half-maximal effect; nearly all actives have a fitted effect of over 60% in size
#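 Cytotoxicity via CellTiter-Glo luminescence after 72 h compound exposure at 37 degrees C. Cells: drug-selected KB-V1 line, DMEM phenol-red free plus 10% FBS. Compounds tested at multiple concentrations; normalized data fitted to concentration-effect curves.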
# IL1B secr inh – blocks inflammasome-driven IL-1 beta release; THP-1 LPS/ATP IL-1B secretion, AlphaLISA, 16 h; hits give low values; activity change, % at 57.5 µM; hit rate 4.7% among 360,000; AID 743279; in the data active = activity change below about -50%; inconclusive = mostly about -30% to -49%
#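 THP-1 cells pretreated 1 hr with compounds (up to 57.5 uM final), then stimulated with LPS (250 ng/mL final) plus ATP (1.25 mM final); secreted IL-1B measured by AlphaLISA after 16 hr, decreased signal indicating inhibition.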
# KB-3-1 tox – kills parental KB-3-1 adenocarcinoma cells | KB-3-1 viability, CellTiter-Glo ATP luminescence, 72 h | Potency, µM (top dose mostly 46.1 µM), actives largely listed as cytotoxic | hit rate 1.4% among 400,000 | AID 1347075; note: potency is the fitted concentration of half-maximal effect; nearly all actives have a fitted effect of over 60% in size
#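 Multi-concentration cytotoxicity screen in KB-3-1 cells grown in DMEM lacking phenol red with 10% FBS. After 72 h at 37 °C with compound, ATP-dependent luminescence was recorded.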
# HT1080 IDH1KD tx – toxicity to HT-1080 IDH1 knockdown cells (counter line) | HT-1080 IDH1 knockdown viability, ATP luminescence, 48 h | Potency, µM (highest dose often 46.1 µM), for the others: top-dose activity, negative = toxicity, hits mostly cytotoxic | hit rate 2% among 360,000 | AID 686971;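 note: potency is the fitted concentration of half-maximal effect; 0% = DMSO wells and -100% = cell-free medium wells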
#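 Luminescent ATP read-out (CellTiter-Glo, 10 min at room temperature) after 48 h compound exposure at 37 °C gave viability of IDH1-knockdown HT-1080 cells. Activity was normalised to DMSO and cell-free wells, then fitted as concentration-response curves.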
# * hit, by the source's call; i = inactive; ? = inconclusive; . = not tested or not shown; [ ] = remark or other dose. Unless noted, calls come from the whole dose curve; as a rule, active = well fitted curve in the direction sought with a large enough effect; inconclusive = small, poorly fitted or top-dose-only effect, or another doubt; inactive = no such curve, though single readings can be large; an effect the other way counts as inactive or inconclusive. Unless noted, % is set by controls: 0 for no effect and ±100 for the full control effect.
SMILES,HT1080-NT tox,KB-V1 MDR tox,IL1B secr inh,KB-3-1 tox,HT1080 IDH1KD tx
CCCn1c(SCC(=O)N(C)C2CCS(=O)(=O)C2)nc2sc3c(c2c1=O)CCC3 (stereo not given),-5%,23µM*,-8,i,-22%
N=c1c2c(ncn1Cc1ccco1)Oc1c(ccc3ccccc13)C2c1ccccc1 (stereo not given),16µM*,?,?,?,?
O=C(c1ccc(Cl)cc1)c1ccc(CN2C(=O)c3ccccc3C2=O)o1,13%,i,-23,i,4%
CCOc1ccc(N(C(=O)c2ccccc2F)S(=O)(=O)c2ccc3c(c2)n(C)c(=O)n3C)cc1,.,i,.,i,.
COc1ccc(OCCNC(=O)c2cccc(Oc3ccc(C(F)(F)F)cc3[N+](=O)[O-])c2)cc1,-2%,2.9µM*,0,?,-25%
O=C(COc1ccc(S(=O)(=O)N2CCOCC2)cc1)NC1CCCCC1,16%,?,23,i,3%
N#Cc1nc(-c2ccco2)oc1N1CCc2ccccc2C1,-2%,8.2µM*,?,i,-5%
COC(=O)[C@H](Cc1ccccc1)NC(=O)Cn1ccc(NC(=O)OCc2ccccc2)nc1=O,0%,i,?,i,1%
COc1ccc2nc(C)cc(N3CCN(c4ccccc4)CC3)c2c1,?,?,-65*,i,-27%
COCCNC(=O)C1(C)CCCN(C(=O)c2cnc3ccccc3n2)C1 (stereo not given),?,i,0,i,18%
COc1ccc(C)cc1NC(=O)CN1C(=O)COc2ccc(S(=O)(=O)N3CCOCC3)cc21,3%,i,-4,i,0%
CC(=O)Oc1ccc2nonc2c1OC(C)=O,.,i,.,?,.
Cc1onc(-c2ccccc2Cl)c1C(=O)NCc1ccco1,-24%,i,-77*,?,-39%
O=C(O)CCNC(=O)c1ccc(NC(=O)Cc2ccc(Cl)cc2)cc1,24%,i,0,i,18%
CC(=O)C1=C(C)Nc2ncnn2C1c1cccc(Br)c1 (stereo not given),-1%,i,13,i,11%
CC(=O)c1cccc(NS(=O)(=O)c2ccc3c(c2)oc(=O)n3C)c1,?,16µM*,17,?,-19%
Fc1ccc(Nc2c3c(nc4ccccc24)CCC3)cc1,16µM*,i,-96*,?,?
Cc1ccc2onc(CNC(=O)N3CCN(c4cccc(C(F)(F)F)c4)CC3)c2c1,.,i,.,i,.
c1ccc(Nc2c3c(nc4ccccc24)CCC3)cc1,-8%,?,-13,i,?
Cc1cc(Cl)nc2nc(Cl)ccc12,.,i,.,i,.
CCN(CC)C(=O)/C(=C\c1cccc([N+](=O)[O-])c1)NC(=O)c1ccco1,4%,13µM*,5,i,19%
COc1cc(OC)c2c(-c3cccc(-c4ccc(C(C)=O)cc4)c3)cc(=O)oc2c1,5.2µM*,i,55,i,3.3µM*
CCCc1nc2ccccc2c(=O)n1/N=C/c1ccccc1O,?,16µM*,36,i,?
COc1ccccc1-c1nc(S(=O)(=O)c2ccc(Cl)cc2)c(N(C)C)o1,0%,i,24,i,-11%
CCOC(=O)C1=C(C)N=c2s/c(=C\c3ccncc3)c(=O)n2C1c1ccc2c(c1)OCO2 (stereo not given),?,i,-67*,i,-11%[9.24 µM]
SMILES,HT1080-NT tox,KB-V1 MDR tox,IL1B secr inh,KB-3-1 tox,HT1080 IDH1KD tx
CN(C)c1ccc(-c2nc3ccccc3n2C)cc1,?,?,-66*,?,11µM*
CN(CC(=O)Nc1ccc(Br)cc1)Cc1ccccc1,-1%,i,-81*,i,5%
C=C(C)COc1ccc(-c2[nH]ncc2Oc2ccccc2OCC)c(O)c1,?,i,-63*,?,26µM*
COCCN(C(=O)c1ccc(N2C(=O)c3ccccc3C2=O)cc1)c1c(N)n(CC(C)C)c(=O)[nH]c1=O,7%,?,4,i,3%
CCN1CCN(CC(=O)N2N=C(c3cccs3)CC2c2ccc(C)cc2)C(=O)C1=O (stereo not given),0%,i,-7,i,4%
COc1ccc(C(=O)Nc2ccc3nc4n(c(=O)c3c2)CCCCC4)cc1OC,13%,i,13,i,6%
C=CCc1cccc(/C=N/NC(=O)CNc2ccccc2)c1O,?,i,89,i,18µM*
O=C(NC(c1ccccc1)c1ccsc1)C1CCN(CCOc2ccc(Cl)cc2Cl)CC1 (stereo not given),18µM*,i,-68*,i,16µM*
O=C(Nc1cccnc1)Nc1cc(Cl)cc(Cl)c1,1%,?,-101*,?,-8%
Cc1cc(C(C)(C)C)cc(CN2CCN(S(=O)(=O)c3cccs3)CC2)c1O,-3%,i,-13,i,0%
CCOc1ccc(C2C(=O)N(C3CCCCC3)CC(=O)N2CC2CCCO2)cc1OC (stereo not given),5%,18µM*,11,i,17%
Cc1nn(-c2ccccc2)c2nc(C3CC3)cc(C(=O)Nc3ccc(F)cc3)c12,.,i,.,i,.
CC(C)Oc1ccc(F)cc1-c1cc(C(=O)NCc2ccc(F)cc2)[nH]n1,-24%,i,-8,i,0%
Oc1c(C(Nc2nc3ccccc3s2)c2ccco2)ccc2cccnc12 (stereo not given),-30%,?,-99*,i,?
CCc1cccc(CC)c1-n1c(SCn2nnc3ccccc3c2=O)nnc1-c1cccnc1,-5%,?,4,i,-5%
COC(=O)c1ccccc1S(=O)(=O)Nc1cc(=O)c2ccccc2[nH]1,.,i,.,i,.
C=C(C)C(=O)Oc1ccc(N2C(=O)[C@@H]3C4C=CC(C4)[C@@H]3C2=O)cc1,5%,i,-99*,i,1%
O=S1(=O)C=C(SCc2ccc(Cl)c(Cl)c2)Nc2ccccc21,?,15µM*,-11,?,?
O=C(COc1ccccc1-c1ccccc1)N/N=C/c1cccc2ccccc12,1.3µM*,0.92µM*,18,1.3µM*,1µM*
COC(=O)[C@@]12C[C@@H](CC(=O)NCCCCc3ccccc3)C(=O)N(Cc3cccc4ccccc34)C1=CCC(C)(C)C2,?,18µM*,?,?,-29%
Cc1nn(-c2ccccc2)c(C)c1C(=O)OCC(=O)Nc1ccccc1,1%,10µM*,-13,i,-14%

# Source: PubChem BioAssay
